RecA intein inh – blocks M. tuberculosis RecA intein splicing | P9WHJ3 | cell-free RecA intein splicing, fluorescence | inhibition, % (concentration not given with the values) | actives 0.75% (n = 290,000) | AID 2221; in the data active = inhibition above about 30%;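 also: 0% = vehicle wells and 100% = reference inhibitor control wells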
BJeLR viability – kills HRASV12-expressing BJeLR cells | BJeLR (HRASV12) viability, CellTiter-Glo ATP luminescence, 48 h | inhibition, % (no concentration beside the values) | actives 0.17% (n = 300,000); in the data active = inhibition above about 50%
GDH-TPI counter – counter-screen for M. tuberculosis FBA inhibitors: GDH-TPI coupled enzymes | GDH-TPI coupled enzyme counterscreen, NADH absorbance | inhibition, % at 4.8 µM | actives 1.2% (n = 360,000) | AID 588335; in the data active = inhibition above about 30%;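 also: 0% = DMSO wells and 100% = wells lacking the enzyme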
PrPC TRFRET – inhibitors of human cell surface prion protein PrPC; P04156; TR-FRET read-out; inhibition, % at 13.8 µM; actives 0.43% (n = 370,000); in the data active = inhibition above about 24%; also: 0% = median of the test wells and 100% = reference compound wells
Mtb FBA inh – Mtb fructose-bisphosphate aldolase inhibition; inhibition, % at 1 µM; actives 2.3% (n = 360,000); purified M. tuberculosis FBA, fluorescence read-out; in the data active = inhibition above about 27%;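 also: 0% = vehicle and 100% = reference inhibitor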
An asterisk follows results filed as active; · = no result given; + = active, no number. In the library only some 4.2% were active in any assay of this set; here they are far more common.

SMILES	RecA intein inh	BJeLR viability	GDH-TPI counter	PrPC TRFRET	Mtb FBA inh
COc1ccc(-c2cc3ccc(OCC(=O)NCC4CCC(C(=O)O)CC4)cc3oc2=O)cc1 (stereo not given)	-80	8	42*	-16	178*
COc1ccc(NC(=O)CN(C)C(=O)c2cccc3ccccc23)cc1	2	-5	1	-1	131*
O=C(COC(=O)c1ccc(Sc2ncn[nH]2)c([N+](=O)[O-])c1)Nc1ccc(Cl)c(Cl)c1	·	·	·	1	·
O=C(C(=O)N1CCN(C(=O)C2CCC2)CC1)c1cccc(C(F)(F)F)c1	·	·	·	6	·
CCN(CC)c1nc2c(s1)C(=O)CC(C)(C)C2	-1	-1	35*	11	-2
CC(C)n1c(O)c(N=NC(=O)CNC(=O)CCc2ccccc2)c2ccccc21	0	6	31*	-11	-2
COc1ccc(C(=O)N/N=C/c2ccc3cccc(O)c3n2)cc1	-1	-20	33*	-19	-1
COc1cc(/C=N/NC(=O)c2ccc3c(c2)OCO3)ccc1O	-2	3	35*	4	1
CC(C)=CCC/C(C)=C/CN1CC(=O)N2[C@H](C[C@@]3(n4ccc5ccccc54)c4ccccc4N(S(=O)(=O)c4ccccc4)[C@@H]23)C1=O	·	·	·	14	·
Cc1c(OCC(=O)NC(Cc2c[nH]c3ccc(O)cc23)C(=O)O)ccc2c3c(c(=O)oc12)CCC3 (stereo not given)	-7	-4	16	5	7
CCCCN1Cc2c(nc3cc(-c4ccco4)[nH]n3c2=O)C1=O	·	-8	6	-2	143*
CN(C)S(=O)(=O)c1cccc(NC(=S)N/N=C/c2ccco2)c1	0	13	52*	3	4
CC(Oc1cc2oc(=O)c3c(c2cc1Cl)CCC3)C(=O)NC1CC(C)(C)NC(C)(C)C1 (stereo not given)	2	-3	16	0	5
CC1(C)CC(NC(=O)c2coc(=O)c(Br)c2)CC(C)(C)N1	-1	7	26	-8	60*
CCCCn1c(=O)[nH]c(=O)c2c1nc(-c1ccc(C#N)cc1)n2C1CCCC1	0	-3	7	-5	166*
COc1ccc(-c2oc3ccc(-c4ccc(OC)nc4)cc3c2C#CC2(O)CCCCC2)cc1	-4	-12	31*	7	7
CNC(=O)c1cc2c(s1)-c1ccccc1CC2	1	0	17	-6	+
COC(=O)[C@]12C[C@H](CC(=O)NCc3ccc(OC)c(OC)c3)C(=O)N(Cc3ccc(Cl)cc3Cl)C1=C[C@H](C(C)(C)C)O[C@@H]2C	·	·	·	4	·
Cn1nc([N+](=O)[O-])nc1Sc1nnc(-c2ccccc2)o1	32*	56*	2	7	-2
COc1cc(-c2nc(-c3ccccc3)c(-c3cccs3)[nH]2)cc(OC)c1O	0	-1	21	2	24
COc1ccc(/C=C2\SC(N3CCc4ccccc4C3)=NC2=O)cc1	13	1	41*	-3	1
CCOC(=O)N/N=C\C=C\c1ccc2c(c1)OCO2	-3	-2	37*	-7	3
Cc1cc(NCCCN2CCOCC2)n2c(nc3ccccc32)c1C#N	-144	-8	3	-2	+
CCOC(=O)C1CCN(C(=O)Cn2cc(C(=O)C3CC3)c3ccccc32)CC1	0	3	5	-5	-1
Oc1ccc(-c2cn3ccccc3n2)cc1O	-4	-7	8	-6	5
SMILES	RecA intein inh	BJeLR viability	GDH-TPI counter	PrPC TRFRET	Mtb FBA inh
Cc1[nH]c2ccccc2c1CC(=O)Nc1ccc(Nc2cccnc2)c(-c2cc(C(F)(F)F)cc(C(F)(F)F)c2)c1	·	·	·	0	·
CCOC(=O)CC[C@H]1CC[C@]2(CCCN(Cc3ccccc3)C2)O1	·	·	·	-7	·
O=S1(=O)N=C(Nc2nc3c(s2)CCCC3)c2ccccc21	·	·	36*	-2	1
COC(=O)C/C=N/N=C1/NC(=O)/C(=C/C(=O)O)S1	-2	1	35*	-3	-4
COc1ccc(/C=C/S(=O)(=O)NCCc2ccccc2)c(CNC(=O)OC(C)(C)C)c1	·	·	·	1	·
COc1ccc(C(=O)N[C@@H]2CC[C@@]34CCCN3C(=O)CCC[C@H]4[C@H]2C)cc1	·	·	·	-2	·
Clc1cccc(-c2cccc3nccn23)c1	·	·	16	3	+
CC1(C)CCCC2(C)C1CCC1(C)OC(=O)CCC12 (stereo not given)	·	·	3	-1	-1
O=C1N=C(N2CCCCC2)S/C1=C\c1ccccc1F	-1	-4	45*	-6	-2
CCN1C(=O)[C@@H]2C(C(=O)c3cnccn3)=NN[C@@H]2C1=O	12	-9	32*	-10	-1
CCc1cc2c(nc1CC)CCCN2S(=O)(=O)c1ccc(C#N)cc1	·	·	·	-3	·
CCOc1ccccc1NC(=O)c1cc(C(=O)c2cc(Br)ccc2O)coc1=N	-1	·	31*	11	4
CC(=O)C(C)Oc1cc(C)cc2oc(=O)c(C)c(C)c12 (stereo not given)	1	4	5	-2	20
Cn1c(SCC(=O)c2ccc(O)cc2O)nnc1-c1ccccc1	-5	-4	34*	-1	0
O=C(Oc1coc(CSc2ncccn2)cc1=O)c1ccc([N+](=O)[O-])cc1	·	·	·	-6	·
N#CCC[C@H]1CC[C@]2(CCCN(C(=O)c3ccno3)C2)O1	·	·	·	-8	·
COc1cccc(-c2cc(C(F)(F)F)c(C#N)c(=O)[nH]2)c1	-16	-1	6	-4	+
CN(C)S(=O)(=O)c1cccc(NC(=S)N/N=C/c2ccc(O)c(O)c2O)c1	8	4	32*	6	-5
Cc1ccc(C(=O)NCc2ccccc2)c(F)c1F	-1	4	-2	1	-3
COc1ccccc1C(=O)NCC(=O)N=Nc1c(O)n(C(C)C)c2ccccc12	2	-1	31*	-9	1
CCN(CC)c1ccc(/C=N/NC(=O)c2nnn(-c3nonc3N)c2C(C)C)c(O)c1	-4	88*	10	23	1
CC(C)(C)OC(=O)N/N=C\C=C\c1ccc2c(c1)OCO2	·	-11	26	10	-1
CCOc1ccccc1OCC(=O)Nc1cc(C)on1	·	·	1	-4	0
COC(=O)c1sc2nc(-c3ccco3)ccc2c1N	-6	1	18	-10	2
COc1ccc(Nc2ccnc3ccccc23)cc1	2	1	32*	-12	0
SMILES	RecA intein inh	BJeLR viability	GDH-TPI counter	PrPC TRFRET	Mtb FBA inh
O=C1/C(=C\c2ccc(O)cc2)SC(=S)N1/N=C/c1ccc(O)cc1	-2	12	38*	7	-27
Cc1cc(C(=O)N/N=C/C=C/c2ccccc2)n[nH]1	0	18	61*	-7	-1
COc1ccc(C2=NCCn3cccc32)c(OC)c1	0	10	49*	-7	-1
CCc1ccc2oc(=O)cc(CN3CCN(Cc4ccccc4)CC3)c2c1	0	3	6	-1	1
COc1cc(Cn2c3ccc(NC(=O)CCc4cccnc4)cc3c(=O)n2C)ccc1F	·	·	3	-9	177*
CCOC(=O)C(CNc1ccc(OCc2ccccc2)cc1)NC(=O)c1ccccc1 (stereo not given)	·	·	·	-2	·
